Test results published in PubChem BioAssay (NCATS).
Results filed as inconclusive are left out. The source made the active and inactive calls. Calls come from the whole dose curve; as a rule, active = well fitted cell-killing curve with a large enough effect; inconclusive = small, poorly fitted or top-dose-only effect; inactive = flat fitted curve, though single readings scatter.

Experiment: Cell Viability - LYMP2-010 (AID 981); note: nearly all actives have a fitted effect of over 55% in size
Conditions: LYMP2-010 lymphoblastoid cell viability, qHTS; series mostly up to 92.2 µM; activity, negative = cytotoxicity: at the top concentration
From the text: NIH Chemical Genomics Center [NCGC]
NIH Molecular Libraries Screening Centers Network [MLSCN]
National Institutes of Environmental Health Sciences [NIEHS]
National Toxicology Program [NTP]
We have developed a 1536-well cell-based assay for quantitative high throughput screening (qHTS) against a number of cell lines to determine in vitro cytotoxicity of small molecules. This particular assay uses a human lymphoblastoid cell line (LYMP2-010) purchased from Coriell Institute for Medical Research.
NCGC Assay Protocol Summary:
The CellTiter-Glo luminescent cell viability assay (Promega) is a homogeneous method to measure the number of viable cells in culture. The end point readout of this assay is based on quantitation of intracellular ATP, an indicator of metabolic activity, using the luciferase reaction. Luciferase catalyzes the oxidation of beetle Luciferin to oxyluciferin and light in the presence of ATP. The luminescent signal is proportional to amount of ATP present.
Using the CellTiter-Glo luminescent cell viability assay, the amount of cellular ATP was measured in the lymphoblastoid cell line with complete culture medium following compound treatment for 24 hours. The assay was performed in opaque white Kalypsys 1536-well plates. In the screen, tetraoctylammonium bromide was used as positive control. Library compounds were measured for their ability to cause acute toxicity in the cell line, as reflected by a decrease in intracellular ATP levels, in a concentration-dependent manner. […] AC50 values were determined from concentration-response data modeled with the standard Hill equation.
qHTS protocol for CellTiter Glo lymphoblastoid cellular assay
[Step] [Parameter] [Value] [Description]
1. Reagent; 5 uL; 2500 lymphoblastoid cells/well
2. Time; 5 hr; 37 C incubation
4. Controls; 23 nL; Tetraoctylammonium bromide 6.4pM to 92 uM
5. Time; 24 hr; 37 C incubation
6. Reagent; 5 uL; CellTiter Glo reagent
7. Time; 30 min; Room Temperature
8. Detection; Luminescence; Viewlux plate reader
Keywords: cell viability, cytotoxicity, lymphoblastoid cell line, luminescence, NTPHTS, NTPHTS_NCGC, NIEHS, DSSTox, MLSMR, MLSCN, NIH Roadmap, qHTS, NCGC
% is set by controls: 0 for no effect and ±100 for the full control effect; potency is the fitted concentration of half-maximal effect.

Row | SMILES | activity, negative = cytotoxicity | Potency
1 | NCCO | -12.6% (inactive) | 
2 | N=C1N=C(N)c2cc3ccccc3cc21 |  | 39.8 µM (active)
3 | O=c1cc(-c2ccccc2)oc2ccccc12 | -27.3% (inactive) | 
4 | CN1CCC[C@H]1c1cccnc1 | -10.6% (inactive) | 
5 | O=C(O)/C=C\C(=O)O | -16.4% (inactive) | 
6 | CC(C)NCC(O)COc1cccc2ccccc12 (stereo not given) | -29.8% (inactive) | 
7 | CC1(C)S[C@@H]2[C@H](NC(=O)[C@H](N)c3ccccc3)C(=O)N2[C@H]1C(=O)O | -0.124% (inactive) | 
8 | CCCOC(=O)c1ccc(O)cc1 |  | inactive
9 | S=c1[nH]c2ccccc2s1 | -12.1% (inactive) | 
10 | CN(C)c1ccc(N=NS(=O)(=O)O)cc1 | -19.8% (inactive) | 
11 | O=C(O)c1cc(O)c(O)c(O)c1 | -19.7% (inactive) | 
12 | C#C[C@]1(O)CC[C@H]2[C@@H]3CCc4cc(O)ccc4[C@H]3CC[C@@]21C | -19.3% (inactive) | 
13 | CCCCCCCCCCCCCCCCCC(=O)O | -22.2% (inactive) | 
14 | Nc1ccc(O)c([N+](=O)[O-])c1 | -23.7% (inactive) | 
15 | COc1cc(/C=C/C(=O)CC(=O)/C=C/c2ccc(O)c(OC)c2)ccc1O |  | 25.1 µM (active)
16 | CN(C)c1ccc(C(=C2C=CC(=[N+](C)C)C=C2)c2ccccc2)cc1 |  | 0.251 µM (active)
17 | c1ccc2sc(SSc3nc4ccccc4s3)nc2c1 | -18.9% (inactive) | 
18 | Nc1ccc(O)c(C(=O)O)c1 | -14.4% (inactive) | 
19 | Nc1ccc([N+](=O)[O-])cc1O | -11% (inactive) | 
20 | COc1cc(CNC(=O)CCCC/C=C/C(C)C)ccc1O | -17.1% (inactive) | 
